# High-throughput results (PubChem BioAssay)
# TGFb SMAD3 inh – qHTS for Inhibitors of TGF-b. actives 1.2% (n = 410,000). HepG2 CAGA-GFP TGF-b/SMAD3 reporter, GFP fluorescence, 18 h; TGF-beta stimulated, 500 pg/mL final. Potency, µM (top dose mostly 46.1 µM), without a hit: at the top dose activity, negative = inhibition, hits mostly inhibitors; note: % is set by controls: 0 for no effect and ±100 for the full control effect; nearly all actives have a fitted effect of over 65% in size
#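 HEPG2 CAGA-GFP cells (1000/well, DMEM with 1% FBS) were pre-incubated 2 h at 37 degrees C, given compound by pin tool, then stimulated with TGF-beta at 500 pg/mL final for 18 h before per-cell GFP fluorescence imaging.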
# ATXN2 expr inh – Primary qHTS for Inhibitors of ATXN expression; HEK-293 ATXN2-luciferase reporter, luminescence, 24 h; Potency, µM (highest dose often 57 µM), inactives show top-dose activity change, negative = inhibition, hits mostly inhibitors; actives 0.72% (n = 360,000); AID 1745845, 2022; note: % is set by controls: 0 for no effect and ±100 for the full control effect; nearly all actives have a fitted effect of over 55% in size
#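 ATXN2-luciferase reporter cells (luciferase flanked by upstream and downstream ATXN2 gene portions) were treated 24 h at 37 °C with compounds at up to 57 uM. SteadyGlo luminescence gave expression; GF-AFC fluorescence gave viability.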
# ATXN viability – Viability Counterscreen for Primary qHTS for Inhibitors of ATXN expression | S2 cells (HEK-293 line with an ATXN2-luciferase reporter) viability, CellTiter-Fluor protease fluorescence, 24 h | actives 0.49% (n = 400,000) | AID 651635, 2014 | Potency, µM (highest dose often 56.7 µM), most hits filed as cytotoxic; note: nearly all actives have a fitted effect of over 40% in size
# TDP1 cell noCPT – qHTS for Inhibitors of human tyrosyl-DNA phosphodiesterase 1 (TDP1): qHTS in cells in absence of CPT; DT40 Tdp1-/- hTDP1 cells, no CPT, ATP luminescence, 48 h; actives 15% (n = 420,000); Potency, µM (titrated, usually from 46.2 µM), without a hit: at the top dose activity change, negative = growth inhibition, actives largely listed as inhibitors; note: % is set by controls: 0 for no effect and ±100 for the full control effect; nearly all actives have a fitted effect of over 55% in size
#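 Readout: luminescence from CellTiter-Glo after 30 min in the dark at RT. Cells: DT40 Tdp1-/- with stable hTDP1, 400/well. Exposure: compounds alone, ≥48 hr, 37 °C.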
# HepG2 viability – qHTS for Inhibitors of TGF-b: Cytotox Counterscreen. actives 0.76% (n = 410,000). Potency, µM (titrated, usually from 46.1 µM), for inactives: at the top dose activity change, negative = cytotoxicity, hits mostly cytotoxic. HepG2 CAGA-GFP viability, ATP luminescence, 18 h. AID 588856, 2011
#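 CellTiter-Glo luminescence gave cytotoxicity after 18 hours at 37 degrees C. The cells were HepG2 CAGA-GFP in 1% FBS DMEM, stimulated with 500 pg/mL TGF-beta after compound addition. %Activity was normalised to no-cell wells (complete cell-killing) and DMSO (no toxicity), and curves were fitted and classified.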
# DT40 TDP1 CPT – qHTS for Inhibitors of human tyrosyl-DNA phosphodiesterase 1 (TDP1): qHTS in cells in presence of CPT | chicken DT40 Tdp1-/-;hTDP1 cells + 20 nM CPT, ATP luminescence, 48 h | Potency, µM (highest dose often 46.2 µM), inactives show top-dose activity change, negative = growth inhibition, usual class: inhibitors | actives 12% (n = 420,000); note: % is set by controls: 0 for no effect and ±100 for the full control effect; nearly all actives have a fitted effect of over 55% in size
#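 Chicken DT40 Tdp1-/- cells stably complemented with human TDP1 were seeded at 400 cells/well in medium containing 20 nM camptothecin, exposed to pin-transferred compounds, and grown at 37 °C for at least 48 hr. Viability was read as ATP luminescence.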
# The depositor's hits bear a star; i = inactive; ? = inconclusive; . = not tested or not shown; [ ] = another dose, or the depositor's remark. An excerpt weighted towards active compounds, which were near 17% of everything screened. Calls come from the whole dose curve; as a rule, active = well fitted curve in the direction sought with a large enough effect; inconclusive = small, poorly fitted or top-dose-only effect, or another doubt; inactive = no such curve, though single readings can be large; an effect the other way counts as inactive or inconclusive. Potency is the fitted concentration of half-maximal effect.
SMILES,TGFb SMAD3 inh,ATXN2 expr inh,ATXN viability,TDP1 cell noCPT,HepG2 viability,DT40 TDP1 CPT
CSc1cccc(N2CC(C(=O)N3CCN(S(=O)(=O)c4ccccc4Cl)CC3)CC2=O)c1 (stereo not given),?,.,i,23µM*,-25%,?
O=C(COC(=O)C12CC3CC(CC(Cl)(C3)C1)C2)Nc1ccccc1,-8%,2%,i,0%,-1%,-2%
CCOc1ccc(CNC(=O)C2CCN(C3=NS(=O)(=O)C(c4ccc(C)cc4)=C3CC)CC2)cc1,-7%,.,.,?,-28%,18µM*
Cc1ccnc(SCC(=O)c2ccc(Br)cc2)c1C#N,5%,42%,i,21µM*,-33%,?
CN(C(=O)C(C)(C)C)C1c2c(ccc3ccccc23)OCC1CO (stereo not given),0%,1%,i,-21%,2%,?
Oc1cccc(Oc2ncc(C(F)(F)F)cc2Cl)c1,?,1%,?,2%,-41%,9%
COc1ccc(/C=C2\CCCC3C2=NC(=S)NC3c2ccc(OC)cc2)cc1 (stereo not given),-13%,4%,i,?,-5%,-2%
COc1ccc(NCc2ccc3c(c2)OCO3)cc1Cl,23%,49%,i,-16%,-7%,-12%
O=C(c1ccc2c(c1)OCCO2)N(Cc1cccnc1)c1nc2c(F)cccc2s1,?,.,.,?,-24%,21µM*
CCN(c1ccccc1)c1ccc2cc(S(=O)(=O)N3CCCC3)ccc2n1,-23%,3%,i,21µM*,-17%,26µM*
C[C@H](CO)N1C[C@H](C)[C@@H](CN(C)Cc2ccc(Oc3ccccc3)cc2)Oc2cc(Br)ccc2S1(=O)=O,13µM*,-2%,?,12µM*,-40%,23µM*
O=C(CSc1ncnc2nc[nH]c12)N1CCN(c2ccc(Cl)cc2)CC1,2%,?,i,13µM*,-17%,23µM*
Cc1ccc(C)c(N2CCN(S(=O)(=O)c3c(C)nc4sccn4c3=O)CC2)c1,23%,12%,i,-1%,5%,8%
COCCCNC(=O)c1c(N)n(/N=C/c2cccnc2)c2nc3ccccc3nc12,3%,9%,i,6.5µM*,1%,?
Cc1c(C(=O)N2CCCC(C)(C(=O)NS(=O)(=O)C3CC3)C2)oc2ccccc12 (stereo not given),-2%,14%,i,4.1µM*,5%,?
OC[C@@H]1[C@@H](c2ccc(F)cc2)C(c2cccc(Cl)c2)=NN1c1ccccc1,?,?,.,23µM*,-91%,21µM*
COc1cccc(C(=O)NCC(c2ccc(N(C)C)cc2)N2CCc3ccccc32)c1OC (stereo not given),?,.,.,15µM*,-28%,15µM*
CC1(C2CC2)NC(=O)N(CC(=O)Nc2ccc(C(F)(F)F)cc2)C1=O (stereo not given),-20%,-1%,i,-1%,-24%,-12%
O=C(Nc1cc(Cl)ccc1N1CCOCC1)C1CC1,9%,5%,i,-13%,-15%,-4%
O=C(c1ccc(F)cc1F)N1CCCN(c2nc(-c3ccccc3)ns2)CC1,?,.,i,?,-21%,?
COc1cccc(C(=O)Oc2c(Br)cc(Br)cc2/C=N/NC(=O)c2cc(C)[nH]n2)c1,-20%,.,.,9.2µM*,-15%,6.5µM*
C=CCOc1ccc(C2OC34CCCCC3C(C#N)(C#N)C2(C#N)C(=N)O4)cc1 (stereo not given),13%,-29%,i,6.5µM*,-11%,13µM*
CCOC(=O)c1cc2c(=O)n3ccccc3nc2n(CCOC)c1=NC(=O)c1ccncc1,0%,-5%,i,?,-16%,?
O=C(N/N=C/c1ccccc1)C(=O)N/N=C/c1ccccc1,4%,0%,i,8%,9%,-6%
COCc1ccc(CN2CCOc3ccc(C4=Cc5ccccc5C4)cc3C2)o1,.,.,i,-23%,.,1%[9.04 µM]
SMILES,TGFb SMAD3 inh,ATXN2 expr inh,ATXN viability,TDP1 cell noCPT,HepG2 viability,DT40 TDP1 CPT
Cc1nn(-c2ccc(F)cc2)c(Cl)c1/C=N/NC(=O)c1ccc(O)cc1,0%,-6%,i,-28%,-7%,1%
CN1CCN(c2ccc(C(=O)c3ccc(Br)cc3)cc2[N+](=O)[O-])CC1,3%,-16%,i,15µM*,-26%,?
CN(c1ccc(Cl)cc1)c1cc2c(c3c1ccn3C)C1CCC2O1 (stereo not given),-3%,-1%,i,23µM*,-3%,?
Cc1ccc(C)c(OCC(=O)N/N=C/c2c(C)nn(-c3ccccc3)c2Cl)c1C,-46%,?,?,7.3µM*,4%,15µM*
Cc1ccc(C)c(C(=O)C[n+]2cccc(Br)c2)c1,4%,.,.,?,-9%,7%
COc1cc2c(cc1OC)C(C)N(C(=O)CCc1c[nH]c3ccccc13)CC2 (stereo not given),0%,-5%,i,?,-5%,?
Cc1ccc(NC(=O)CN2C(=O)NC3(CCCCCCC3)C2=O)cc1C,-5%,6%,i,?,-6%,9.2µM*
COc1cc2nc(C3CCC3)nc(N3CCN(c4ccccn4)CC3)c2cc1OC,13%,-15%,i,9.2µM*,40%,9.2µM*
CC(=O)N1CCN(Cc2nc3cc(NC(=O)c4cccc(Br)c4)ccc3n2C)CC1,7%,-37%,i,?,6%,-25%
CCc1ccc(-n2c(C)cc(/C=N/NC(=O)OC)c2C)cc1,?,.,i,26µM*,-14%,?
Cc1ccc([C@H]2C(C#N)=C(N)Oc3cc(C)oc(=O)c32)o1,4%,-27%,i,23µM*,2%,16µM*
Cc1ccc(CNC(=O)c2cc3cc(Br)ccc3oc2=N)cc1,0%,0%,i,-20%,1%,-28%
Cc1cc(C)c(NC(=S)NC(NC(=O)c2ccccc2)C(Cl)(Cl)Cl)c(C)c1 (stereo not given),?,?,i,5.8µM*,-49%,?
Cc1ccc(S(=O)(=O)N(Cc2ccccc2)c2ccccc2C(=O)NCc2cccnc2)cc1,3%,-3%,?,13%,17%,11%
